# Inconclusive results are not listed. Entries that show only a call come without a potency. A number with no mark means an inactive call. Calls of active or inactive are those of the source. Calls come from the whole dose curve; as a rule, active = well fitted activation curve with a large enough effect in the repeat runs; inconclusive = weak or mixed curves; inactive = flat fitted curve, though single readings scatter.
# Assay: A CellTox Green Cytotoxicity Assay to monitor cytotoxicity in HepG2 cells - 24 hour (AID 1224878); note: nearly all actives have a fitted effect of over 45% in size
# Conditions: CellTox Green fluorescence; series mostly up to 76.8 µM; cytotoxicity: at the top concentration
# From the text: National Center for Advancing Translational Sciences [NCATS]
# NIH Chemical Genomics Center [NCGC]
# U.S. Environmental Protection Agency [EPA]
# National Institutes of Environmental Health Sciences [NIEHS]
# National Toxicology Program [NTP]
# Cell-based models are critical for drug discovery. Determining the natural cytotoxic effects resulting from test compounds is an essential research activity. A CellTox Green Cytotoxicity Assay to monitor cytotoxicity in real time of continues cell culture during 40 hours of the compound treatment was used to screen Tox21 10K library compounds in HepG2 cells. CellTox Green Cytotoxicity Assay is a nonlytic, homogeneous, biofluorescent method to measure cytotoxicity in cell culture after experimental manipulation. The assay system uses a proprietary asymmetric cyanine dye that is excluded from viable cells but preferentially stains the dead cell's DNA. […] Viable cells produce no appreciable increases in fluorescence. Therefore, the fluorescence signal produced by the binding interaction with dead cell DNA is proportional to cytotoxicity.
# The mixture of HepG2 cell suspension and reagents were dispensed at 600cells/6 ul/well in 1536-well tissue culture treated black solid bottom plates using a Multidrop dispenser. After the assay plates were incubated at a 37 C/5% CO2 incubator for 5 hours, 23 nL of compounds dissolved in DMSO, positive and negative controls was transferred to the assay plate by a pintool work station. The plates were incubated at 37 C for 40 hours. The fluorescence intensity were measured at 0h, 8h, 16h, 24h, 32h and 40h time points using ViewLux plate reader during compound treatment.
Compound,Potency,cytotoxicity
Cc1ccc(S(=O)(=O)N=C=O)cc1,inactive,–
CC(=O)OCc1ccccc1,inactive,–
O=C(OCC1CCC2OC2C1)C1CCC2OC2C1 (stereo not given),inactive,–
CN(C)CCOC(=O)COc1ccc(Cl)cc1,inactive,–
O=C(O)Cn1c(=O)n(Cc2ccc(Br)cc2F)c(=O)c2ccc(Cl)cc21,inactive,–
CC1(C)CC(N)CC(C)(CN)C1 (stereo not given),–,0.401%
Cc1ccc(C(C)C)c(O)c1,–,8.21% [at 35.3 µM]
O=C(O)c1ccccc1C(=O)O,inactive,–
CCCCCC(=O)O,inactive,–
COCCOC(=O)c1ccccc1C(=O)OCCOC,–,-5.76%
CCCCCCC=O,inactive,–
CC(C)c1cccc(C(C)C)c1,inactive,–
COc1ccc(OC)cc1,inactive,–
OCc1ccccc1,inactive,–
CC(C)(C)c1cc(Cc2cc(C(C)(C)C)c(O)c(C(C)(C)C)c2)cc(C(C)(C)C)c1O,–,-0.77%
CCNc1cccc(C)c1,inactive,–
CCOC(=O)c1ccc(N)cc1,inactive,–
COc1ccc(CCC(C)=O)cc1,inactive,–
CC(CCO)CC(C)(C)C (stereo not given),inactive,–
CC(C)OC(=O)COc1ccc(Cl)cc1Cl,inactive,–

Compound,Potency,cytotoxicity
COCCCN,inactive,–
C=CCc1ccc(OC)c(OC)c1,inactive,–
CCCCCCCCCCN,inactive,–
CN(C)c1ccc(O)c2c1C[C@H]1C[C@H]3[C@H](N(C)C)C(=O)C(C(N)=O)=C(O)[C@@]3(O)C(=O)C1=C2O,inactive,–
NCCNCCN,inactive,–
CCCCCCCCCCCC(=O)OC,inactive,–
C=CCCCCCCCCC(=O)O,inactive,–
COc1cc(OC)c(C(=O)CCCN2CCCC2)c(OC)c1,inactive,–
CN1C(=O)CC[C@H]1c1cccnc1,inactive,–
CC(=O)CCC=C(C)C,inactive,–
CC(C)CC(C)O (stereo not given),inactive,–
O=C(O)c1ccc(S(=O)(=O)N(Cl)Cl)cc1,inactive,–
C[Si]1(C)O[Si](C)(C)O[Si](C)(C)O[Si](C)(C)O1,–,-0.557%
COc1ccc(N)c(C)c1,inactive,–
CCCCCCO,–,-1.26%
Nc1nc(N)nc(-c2ccccc2)n1,inactive,–
O=C(O)CCCCCCCCC(=O)O,inactive,–
O=S(=O)(O)c1ccc(N=Nc2c(O)ccc3cc(S(=O)(=O)O)ccc23)cc1,inactive,–
CC(=O)Oc1ccc(C)cc1,–,-16.2% [at 35.3 µM]
Brc1ccc(Br)c(Br)c1,inactive,–

# — PubChem BioAssay (Tox21)
